The campaign covered roughly 370,000 compounds. About 2,600 (0.7%) were called active. This excerpt belongs to a sample that is enriched for actives. Unmarked numbers belong to inactive results.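 Rule for the calls: active = inhibition above a per-plate cutoff, mean inhibition of test wells between control levels plus 3 SD (cut at about 38% in these data); inactive = the rest.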

The assay deals with COUP transcription factor 2 (Homo sapiens) (UniProt P24468). Briefly: NR2F2 transcriptional activity inhibitors, primary screen, cell-based, luciferase reporter, HEK293T, luminescence (AID 686940).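 Note: cells cotransfected with COUP-TFII expression vector driving the NGFI-A reporter; 0% = median of COUP-TF2 test wells and 100% = reporter-only cells.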 Conditions: HEK293T NGFI-A luciferase reporter, at 8.6 µM, active compounds read high.
Chain of COUP transcription factor 2 (Homo sapiens) (P24468 whole entry, looked up): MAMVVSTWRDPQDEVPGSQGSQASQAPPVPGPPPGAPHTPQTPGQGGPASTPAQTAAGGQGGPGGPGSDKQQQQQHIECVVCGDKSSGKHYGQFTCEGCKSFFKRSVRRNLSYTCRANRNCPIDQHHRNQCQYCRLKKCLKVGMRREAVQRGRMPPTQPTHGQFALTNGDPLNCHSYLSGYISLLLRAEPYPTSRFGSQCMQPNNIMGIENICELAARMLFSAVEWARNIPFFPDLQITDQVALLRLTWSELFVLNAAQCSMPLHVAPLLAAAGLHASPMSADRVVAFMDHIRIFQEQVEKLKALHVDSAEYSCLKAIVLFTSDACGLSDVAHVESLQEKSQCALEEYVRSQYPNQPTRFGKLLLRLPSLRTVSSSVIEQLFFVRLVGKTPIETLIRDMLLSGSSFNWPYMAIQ
Usually inhibition stands for the change of the read-out against control, counted positive when it falls. For the compound `Cc1ccc(OCCCC(=O)N2CCOCC2)c(C)c1`, the inhibition is -6.33%.

On to `COc1ccc(CNC(=O)COc2cccnc2[N+](=O)[O-])cc1`, for which the inhibition was 0.02%.

Take `COc1ccc(Cn2c(=O)sc3ccccc32)cc1OC`: the inhibition was 48.4% (active).

Turning to `CCCCCc1c(-c2ccc(OC)c(OC)c2)ncn1CCc1ccccc1OC`, the inhibition was 57% (active).

Take `C=CCN1C(=O)[C@@H](CC(=O)NCCCCc2ccccc2)[C@]2(C(=O)OCC)CCCCC/C=C/12`: the inhibition is -17.9%.

Take `CN(CCc1ccccc1)C(=O)c1cccc(NC(=O)Cc2cccc(NC(=O)C3CCCN(C(=O)C4CCC4)C3)c2)c1` (stereo unspecified): the inhibition was 9.42%.

Turning to `CC(=O)Nc1ccc(S(=O)(=O)N2CCC(C(=O)NC3CC3)CC2)cc1`, the inhibition is -8.71%.

Consider `CCOC(=O)C1CCN(C(=O)C(C)(C)NC(=O)Nc2ccc(F)c(F)c2)CC1`, for which the inhibition is -2.96%.

As to `O=S1(=O)c2ccc(N3CCN(Cc4ccccc4F)CC3)cc2Oc2ccccc2CN1Cc1cn(Cc2ccc(Cl)cc2)nn1`, the inhibition is -6.71%.

As for `CN(C)Cc1cn(-c2ccc(-c3noc4c3C(=O)N(CC(=O)N3CCOCC3)CC4)cc2)nn1`, the inhibition is 6.87%.

Turning to `O=C(Nc1cc(Cl)cc(Cl)c1)OCCN1CCCC12CCC(c1ccccc1)CC2` (stereo unspecified), the inhibition was 2%.

Take `CC(=O)N1CCCN(C2=Nc3ccccc3Sc3ccccc32)CC1`: the inhibition was -4.52%.

Take `C=CCN1C(=O)[C@@H](CC(=O)N2CCN(C(=O)OCC)CC2)[C@]2(C(=O)OCC)CCCCC/C=C/12`: the inhibition was 3.11%.

In the case of `COc1cccc(CNc2nc(NCc3cccs3)nc3ccsc23)c1`, the inhibition was 45.6% (active).

Regarding `C=CCNc1ncnc2ccc(Br)cc12`, the inhibition was 48.3% (active).

As to `O=C(NCCc1ccc(F)cc1)c1ccc(S(=O)(=O)N2CCCCC2)cc1`, the inhibition is -1.06%.

Consider `O=C(NCC1CCCO1)c1ccc(S(=O)(=O)Nc2ccc(F)cc2)cc1` (stereo unspecified), for which the inhibition is -7.6%.

As to `COc1ccc(/C=C2/SC(=O)N(CCCCCC(=O)Nc3ccccc3C(=O)O)C2=S)cc1`, the inhibition is 48% (active).

Regarding `CCOc1ccc(N(CC(=O)Nc2c(C)n(C)n(-c3ccccc3)c2=O)S(=O)(=O)c2ccc(Cl)s2)cc1`, the inhibition is -10%.

Regarding `COc1cc(C(=O)OCCCN2CCOCC2)cc(OC)c1OC`, the inhibition is -1.26%.

Take `COC(=O)[C@]1(S(=O)(=O)c2ccccc2)C[C@@H]2ON=C(c3ccc(OC)cc3)[C@@H]2C1`: the inhibition was 3.59%.

For `CCCc1ccc(-c2csc(NC(=O)Cc3cccs3)n2)cc1`, the inhibition is 42.5% (active).

Consider `C=CCN1[C@H](CC(C)C)COc2cccc(N3CCCC3)c2S1(=O)=O`, for which the inhibition is 14.6%.

Regarding `CN(c1ccc(C(=O)N2CCc3ccccc3C2)cc1)S(C)(=O)=O`, the inhibition is -7.57%.

Turning to `Cc1ccccc1OCC(=O)Nc1ccc(N2CCN(C(=O)C(C)C)CC2)c(Cl)c1`, the inhibition was 40.9% (active).

For `CCCCCc1c(-c2cccc(Br)c2)ncn1CCc1ccccc1OC`, the inhibition is 6.5%.

As to `CCc1cc2c(NC(Cc3ccccc3)C(=O)O)ncnc2s1` (stereo unspecified), the inhibition is -1.84%.

On to `CCn1c(=O)n2n(c1=O)[C@@]1(C=C3CCCC[C@H]32)N=C(NC(=O)c2ccccc2)N(Cc2ccccc2)[C@H]1Cc1ccccc1`, for which the inhibition is 22.3%.

With `O=C(NCc1ccncc1)C(=O)NCc1ccco1`, the inhibition is 2.85%.

With `C[C@@H](NC(=O)c1ccccc1OCC(=O)Nc1ccc(I)cc1)C(=O)N(C)Cc1ccccc1`, the inhibition was 3.89%.

Take `O=C(c1ccccc1)c1ccc(-c2ccccc2C(=O)NC2CCCCN(Cc3ccc(Cl)cc3)C2=O)cc1` (stereo unspecified): the inhibition is -10.4%.

Consider `COc1cc(C(O)c2nc3ccccc3n2C)cc(OC)c1OC` (stereo unspecified), for which the inhibition is 10.1%.

For `O=C(Nc1ccc(Br)cn1)C1CCN(S(=O)(=O)c2cccs2)CC1`, the inhibition was 48.1% (active).

With `Cc1nn(CC(=O)N2CCCCC2)c(=O)c2nn(-c3ccccc3)c(C)c12`, the inhibition was -1.99%.

As for `CC(C)Nc1ncnc2c1ncn2[C@H]1CN(Cc2ccncc2)C[C@@H](CO)O1`, the inhibition was -8.36%.

In the case of `C#CCNC(=O)C[C@H]1C[C@@]2(C(=O)OC)C(=C[C@H](C(C)C)O[C@@H]2C2CC2)N(Cc2ccco2)C1=O`, the inhibition is -5.51%.

As for `OCCN1CCN(c2ncnc3c2ncn3[C@H]2CN(Cc3ccco3)C[C@@H](CO)O2)CC1`, the inhibition was -8.87%.

Regarding `COc1ccc(S(=O)(=O)N2C[C@H]3CON(C)[C@H]3C[C@H]2c2cccc(Br)c2)cc1`, the inhibition is 10.7%.

On to `CC[C@@H](CCC(=O)N(c1ccccc1)c1ccccc1)C1CC1`, for which the inhibition is 15.5%.

Turning to `COc1ccc(CN(CCN2CCOCC2)C(=O)c2ccc(C)cc2)cc1OC`, the inhibition was -7.96%.

For the compound `O=C(OC12CC3CC(CC(C3)C1)C2)c1ccc(NCc2cc(O)ccc2O)cc1`, the inhibition is 82.7% (active).

Take `COc1ccc(-n2c(SCC(=O)Nc3ccc(C)c(Cl)c3)nc3ccccc3c2=O)cc1`: the inhibition is 2.13%.

With `Cc1ccc(NC(=O)CN(C)Cc2ccc(F)cc2)c([N+](=O)[O-])c1`, the inhibition is -11.4%.

Consider `CCOC(=O)C1=C(N)N2C(=O)C(C)SC2=C(C(=O)OCC)C1c1cc(OC)c(OC)c(OC)c1` (stereo unspecified), for which the inhibition was -10.4%.

On to `CCOC(=O)[C@]12CCCC3=C1N(CCC3)C(=O)[C@@H](CC(=O)N1CCSCC1)C2`, for which the inhibition is -5.73%.

As to `O=S1(=O)c2c(cccc2N2CCSCC2)Oc2ccccc2CN1Cc1cn(Cc2ccc(F)cc2)nn1`, the inhibition was -4.53%.

As to `Cc1cc2nnc(SCC(=O)N3CCN(c4ccccc4)CC3)n2c(N)n1`, the inhibition is 8.19%.

As for `COC(CNC(=O)[C@H](Cc1ccccc1)NC1(C(=O)NC2CCCCC2)CCCCC1)OC`, the inhibition was -36.3%.

Consider `COC(=O)[C@]12C[C@H](CC(=O)N3CCOCC3)C(=O)N(Cc3ccc(Cl)cc3Cl)C1=C[C@H](COCc1ccccc1)O[C@@H]2C`, for which the inhibition was -11.3%.

Consider `Cc1ccc(-n2c(SCC(=O)Nc3ccc(S(=O)(=O)Nc4nccs4)cc3)nnc2-c2cccnc2)cc1`, for which the inhibition is 8.88%.

Take `CC(=O)N1CCCc2cc(S(=O)(=O)N3CCCC(C(=O)N4CCN(c5cccc(Cl)c5)CC4)C3)ccc21` (stereo unspecified): the inhibition was 76.9% (active).

On to `Cc1ccc(NC(=O)Nc2cc(C)nn2-c2ccccc2)cc1`, for which the inhibition is -17.6%.

Consider `O=C(Nc1ccc(CSc2ccccc2)cc1)c1ccc(CN2CCOCC2)cc1`, for which the inhibition was 68.5% (active).

As for `COCC(=O)N[C@@H]1C[C@@H]2O[C@@H](CO)CC[C@@H]2O[C@@H]1CCc1ccc(-c2ccccc2)cc1`, the inhibition was 1.52%.

With `O=C(C1CCN(S(=O)(=O)c2cccs2)CC1)N1CCCCCC1`, the inhibition was -11.4%.

Take `CCCOc1ccc(Oc2c(Cl)cnn(Cc3cccc4ccccc34)c2=O)cc1`: the inhibition was 3.48%.

The values above are taken from PubChem BioAssay AID686940 (The Scripps Research Institute Molecular Screening Center, 2013).
